Experimental data reported in ChEMBL document CHEMBL3433997, “St. Jude Leishmania screening dataset” (2016).

target: Solute carrier family 2, facilitated glucose transporter member 1 (Homo sapiens) (UniProt P11166); assay: ST_JUDE_LEISH: Cytotoxicity at 2uM final concentration against transgenic Leishmania Mexicana promastigotes LmGLUT1 that are glucose transport deficient and complemented with the human glucose transporter GLUT1. Activity is measured by DNA content using SYBR green in vitro; format: functional
Sequence (P11166 whole entry): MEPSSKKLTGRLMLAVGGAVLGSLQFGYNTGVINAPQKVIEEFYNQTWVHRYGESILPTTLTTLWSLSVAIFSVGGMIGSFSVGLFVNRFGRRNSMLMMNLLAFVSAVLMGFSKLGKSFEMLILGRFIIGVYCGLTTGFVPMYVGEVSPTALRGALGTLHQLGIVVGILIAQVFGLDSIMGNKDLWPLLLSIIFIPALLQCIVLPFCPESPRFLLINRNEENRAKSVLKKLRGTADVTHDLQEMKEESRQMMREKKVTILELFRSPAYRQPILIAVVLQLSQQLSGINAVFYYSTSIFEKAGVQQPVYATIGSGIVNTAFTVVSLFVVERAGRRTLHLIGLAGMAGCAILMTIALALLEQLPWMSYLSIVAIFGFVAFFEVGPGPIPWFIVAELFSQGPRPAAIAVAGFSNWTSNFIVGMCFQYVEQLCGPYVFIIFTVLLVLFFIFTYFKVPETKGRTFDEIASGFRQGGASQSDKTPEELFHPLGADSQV

| Compound | inhibition [%] |
| --- | --- |
| COc1cc2ccccc2cc1OCCCN1CCN(CC(c2ccc(F)cc2)N2CCN(C(C)C)CC2)CC1 (stereo unspecified) | -2.97 |
| O=C(/C=C/c1ccc(Cl)c(Cl)c1)NCCCCCCN1CCN(C(=O)Nc2cccc(Cl)c2)CC1 | 0.57 |
| O=C(Nc1cccc(C(F)(F)F)c1)Nc1ccc(Cl)c(C(F)(F)F)c1 | -1.34 |
| OC(c1ccc2ccccc2c1)C1CN(CCc2ccccc2)CCC1(O)c1ccccc1 (stereo unspecified) | 0.49 |
| COc1ccccc1C1CC(c2ccccc2)=NN1C(=O)c1ccco1 (stereo unspecified) | -0.28 |
| O=C(Nc1ccc(-c2cccc(-c3nc4cc(C(F)(F)F)ccc4[nH]3)c2)cc1)c1csnn1 | 16.1 |
| Nc1c2c(nc3ccccc13)C(=Cc1ccc(O)cc1)CCC2 | 5.91 |
| Cc1ccc2nc(Cl)c3cc(C(=O)NCCCN4CCCC4)sc3c2c1 | 8.7 |
| CCOc1ccc2c(=NN=Cc3ccccn3)cc(C)[nH]c2c1 | 9.68 |
| c1ccc(-c2cc3cccc(-c4nc5cnccc5[nH]4)c3o2)cc1 | 10.8 |
| O=C(CCNc1ccnc(NCCc2ccc(F)cc2)n1)Nc1ccccc1 | 3.86 |
| COc1ccccc1-n1c(-c2ccc3ccccc3c2)csc1=NC(=O)c1ccccc1 | 0.68 |
| COc1cc(-n2cnc3cc(-c4ccc(Cl)cc4)sc3c2=O)ccc1OCCN1CCC(c2cccc(NC(C)=O)c2)CC1 | 6.68 |
| COc1c(CNCCCCCCNCc2cc(Cl)c3ccccc3c2OC)cc(Cl)c2ccccc12 | 1.94 |
| CCc1ccc(NC(=O)c2cccc(CN3CCCN(Cc4cccc(O)c4)CC3)c2)cc1 | 3.9 |
| O=C(N[C@H](Cc1ccc(Cl)cc1)C(=O)N1CCN(c2ccnc3cc(Cl)ccc23)CC1)[C@H]1Cc2ccccc2CN1 | 0.9 |
